# Measured values as given in PMC7862700, “An all-to-all approach to the identification of sequence-specific readers for epigenetic DNA modifications on cytosine”.
# What was measured:
# Assay in all cases: DAPPL (digital affinity profiling via proximity ligation, sequencing); 10 mM Tris-HCl pH 7.5, 50 mM NaCl, 1 mM DTT, 4% glycerol, room temperature, 30 min; GST-TFs on glutathione beads, 16-mer random dsDNA library, 0.1% formaldehyde crosslink after washing; high values mean tight binding
# FEV = target: T1, FEV (Homo sapiens, UniProt Q99581 1-238); details: protein: recombinant; tags: N-terminal GST; dsDNA, one strand shown
# T1 sequence: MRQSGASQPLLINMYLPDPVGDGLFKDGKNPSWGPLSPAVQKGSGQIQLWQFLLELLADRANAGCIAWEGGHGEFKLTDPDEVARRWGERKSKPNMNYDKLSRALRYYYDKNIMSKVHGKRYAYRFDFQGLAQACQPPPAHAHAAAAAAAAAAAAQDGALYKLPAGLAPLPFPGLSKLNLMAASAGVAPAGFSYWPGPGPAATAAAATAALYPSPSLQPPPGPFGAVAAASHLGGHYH
# Procedure, shortened: (§1)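 Yeast served to express human transcription factors as GST fusions, which were then captured on glutathione beads and labelled with DNA barcodes. Pooled with a tag-only sample, they were incubated with 200 nmole of a 16-mer random double-stranded DNA library for 30 min at room temperature in Tris/NaCl/DTT/glycerol buffer, washed, crosslinked with 0.1% formaldehyde, ligated by proximity, amplified by PCR and sequenced. Dividing each hexamer's read frequency for a factor by its frequency for the tag-only sample gives the binding signal.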
# ETV5 = ETV5 (Homo sapiens, UniProt P41161 1-510); details: protein: recombinant; tags: N-terminal GST; dsDNA, one strand shown
# Chain of ETV5 (P41161 whole entry): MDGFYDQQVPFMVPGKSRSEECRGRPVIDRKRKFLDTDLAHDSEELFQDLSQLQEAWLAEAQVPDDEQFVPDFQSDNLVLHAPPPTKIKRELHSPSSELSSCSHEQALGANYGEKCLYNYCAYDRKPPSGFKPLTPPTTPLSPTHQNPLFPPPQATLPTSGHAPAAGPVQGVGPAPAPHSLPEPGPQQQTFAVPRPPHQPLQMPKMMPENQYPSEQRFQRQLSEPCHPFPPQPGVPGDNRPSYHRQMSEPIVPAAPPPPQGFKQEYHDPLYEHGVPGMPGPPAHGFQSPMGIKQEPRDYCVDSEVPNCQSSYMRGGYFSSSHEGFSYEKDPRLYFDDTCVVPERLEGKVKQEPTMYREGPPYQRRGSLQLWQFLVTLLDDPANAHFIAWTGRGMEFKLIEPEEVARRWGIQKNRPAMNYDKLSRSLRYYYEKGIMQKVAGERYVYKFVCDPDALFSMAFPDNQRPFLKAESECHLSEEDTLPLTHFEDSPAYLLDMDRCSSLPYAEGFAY
# Procedure, shortened: as §1
# HSF1 = HSF1 (Homo sapiens, UniProt Q00613 1-529); details: protein: recombinant; tags: N-terminal GST; chain copies: 3; dsDNA, one strand shown
# Chain of HSF1 (Q00613 whole entry): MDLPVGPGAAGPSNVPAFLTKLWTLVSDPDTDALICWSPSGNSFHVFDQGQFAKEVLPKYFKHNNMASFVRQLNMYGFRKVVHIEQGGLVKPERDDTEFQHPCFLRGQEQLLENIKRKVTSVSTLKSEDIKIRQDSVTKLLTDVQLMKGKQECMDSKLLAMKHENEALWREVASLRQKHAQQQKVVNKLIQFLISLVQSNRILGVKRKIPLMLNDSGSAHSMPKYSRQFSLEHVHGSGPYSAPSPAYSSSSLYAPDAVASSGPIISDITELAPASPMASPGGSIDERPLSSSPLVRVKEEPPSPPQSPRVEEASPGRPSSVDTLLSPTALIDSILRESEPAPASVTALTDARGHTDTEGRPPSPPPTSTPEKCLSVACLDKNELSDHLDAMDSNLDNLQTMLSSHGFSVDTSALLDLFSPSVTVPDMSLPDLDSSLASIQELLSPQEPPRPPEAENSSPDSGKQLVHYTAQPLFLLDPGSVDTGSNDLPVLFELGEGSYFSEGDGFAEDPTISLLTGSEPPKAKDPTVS
# Procedure, shortened: as §1
# SPIC = target: T2, SPIC (Homo sapiens, UniProt Q8N5J4 1-248); details: protein: recombinant; tags: N-terminal GST; dsDNA, one strand shown
# T2 sequence: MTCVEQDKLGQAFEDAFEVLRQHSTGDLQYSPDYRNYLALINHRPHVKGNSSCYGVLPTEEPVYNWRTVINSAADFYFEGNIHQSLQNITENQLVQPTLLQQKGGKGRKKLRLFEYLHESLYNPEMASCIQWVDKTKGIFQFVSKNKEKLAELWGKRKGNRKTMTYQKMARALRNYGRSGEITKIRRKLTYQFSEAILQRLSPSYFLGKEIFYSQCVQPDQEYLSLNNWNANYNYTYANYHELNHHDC
# Procedure, shortened: as §1
# ELF4 = ELF4 (Homo sapiens, UniProt Q99607 1-663); details: protein: recombinant; tags: N-terminal GST; dsDNA, one strand shown
# Chain of ELF4 (Q99607 whole entry): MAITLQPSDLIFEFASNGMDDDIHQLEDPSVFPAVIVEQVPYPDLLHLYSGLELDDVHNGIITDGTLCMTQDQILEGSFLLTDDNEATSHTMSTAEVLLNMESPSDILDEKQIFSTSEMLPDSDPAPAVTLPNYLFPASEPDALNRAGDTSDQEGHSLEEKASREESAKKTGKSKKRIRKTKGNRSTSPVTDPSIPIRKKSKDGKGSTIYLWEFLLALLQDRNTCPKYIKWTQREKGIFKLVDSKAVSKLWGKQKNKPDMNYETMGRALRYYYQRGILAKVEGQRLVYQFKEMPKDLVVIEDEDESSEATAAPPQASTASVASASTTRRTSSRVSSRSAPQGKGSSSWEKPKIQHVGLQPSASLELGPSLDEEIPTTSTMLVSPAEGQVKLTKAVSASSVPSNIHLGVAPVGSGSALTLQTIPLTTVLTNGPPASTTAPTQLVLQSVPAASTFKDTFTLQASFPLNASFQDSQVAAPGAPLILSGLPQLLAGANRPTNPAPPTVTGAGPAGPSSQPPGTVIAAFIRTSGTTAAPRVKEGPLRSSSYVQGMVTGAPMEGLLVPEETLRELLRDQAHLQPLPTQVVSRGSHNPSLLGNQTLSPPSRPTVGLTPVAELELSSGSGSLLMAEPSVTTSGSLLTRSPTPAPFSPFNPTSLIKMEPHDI
# Procedure, shortened: as §1
# ELK4 = target: T3, ELK4 (Homo sapiens, UniProt P28324-2 1-405); details: protein: recombinant; tags: N-terminal GST; dsDNA, one strand shown
# T3 sequence: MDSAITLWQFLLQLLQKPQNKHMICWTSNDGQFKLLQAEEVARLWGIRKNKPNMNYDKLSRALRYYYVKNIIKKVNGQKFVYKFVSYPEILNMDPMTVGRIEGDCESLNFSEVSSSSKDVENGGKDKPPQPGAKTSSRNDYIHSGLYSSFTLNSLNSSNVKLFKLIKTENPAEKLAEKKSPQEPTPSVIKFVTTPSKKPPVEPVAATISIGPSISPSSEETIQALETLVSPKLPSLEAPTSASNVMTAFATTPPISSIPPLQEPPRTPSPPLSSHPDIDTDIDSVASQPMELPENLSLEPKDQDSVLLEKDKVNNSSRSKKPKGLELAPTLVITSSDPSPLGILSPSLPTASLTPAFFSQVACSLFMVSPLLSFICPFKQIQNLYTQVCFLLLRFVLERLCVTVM
# Procedure, shortened: as §1
# ETV2 = target: T4, ETV2 (Homo sapiens, UniProt O00321 1-342); details: protein: recombinant; tags: N-terminal GST; dsDNA, one strand shown
# T4 sequence: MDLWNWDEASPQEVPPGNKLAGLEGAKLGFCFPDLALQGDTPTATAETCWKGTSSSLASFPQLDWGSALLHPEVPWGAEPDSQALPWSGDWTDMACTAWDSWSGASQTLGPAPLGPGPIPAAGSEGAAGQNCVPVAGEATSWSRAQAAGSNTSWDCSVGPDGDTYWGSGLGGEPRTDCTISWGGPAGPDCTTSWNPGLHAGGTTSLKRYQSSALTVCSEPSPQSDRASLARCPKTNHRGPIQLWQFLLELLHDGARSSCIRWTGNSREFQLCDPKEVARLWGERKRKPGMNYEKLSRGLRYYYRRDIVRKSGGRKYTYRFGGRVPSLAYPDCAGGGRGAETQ
# Procedure, shortened: as §1
# ELF3 = target: T5, ELF3 (Homo sapiens, UniProt P78545 1-371); details: protein: recombinant; tags: N-terminal GST; dsDNA, one strand shown
# T5 sequence: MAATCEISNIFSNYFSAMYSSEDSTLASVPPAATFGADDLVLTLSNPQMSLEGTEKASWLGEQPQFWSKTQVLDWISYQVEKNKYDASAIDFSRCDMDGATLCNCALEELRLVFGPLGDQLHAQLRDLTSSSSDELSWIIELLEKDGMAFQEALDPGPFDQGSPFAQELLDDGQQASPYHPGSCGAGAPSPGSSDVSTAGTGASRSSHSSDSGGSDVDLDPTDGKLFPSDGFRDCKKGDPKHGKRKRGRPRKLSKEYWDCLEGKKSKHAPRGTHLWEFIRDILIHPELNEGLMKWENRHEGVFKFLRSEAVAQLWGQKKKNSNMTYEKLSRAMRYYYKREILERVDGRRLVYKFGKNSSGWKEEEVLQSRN
# Procedure, shortened: as §1
# CRX = CRX (Homo sapiens, UniProt O43186 1-299); details: protein: recombinant; tags: N-terminal GST; dsDNA, one strand shown
# Chain of CRX (O43186 whole entry): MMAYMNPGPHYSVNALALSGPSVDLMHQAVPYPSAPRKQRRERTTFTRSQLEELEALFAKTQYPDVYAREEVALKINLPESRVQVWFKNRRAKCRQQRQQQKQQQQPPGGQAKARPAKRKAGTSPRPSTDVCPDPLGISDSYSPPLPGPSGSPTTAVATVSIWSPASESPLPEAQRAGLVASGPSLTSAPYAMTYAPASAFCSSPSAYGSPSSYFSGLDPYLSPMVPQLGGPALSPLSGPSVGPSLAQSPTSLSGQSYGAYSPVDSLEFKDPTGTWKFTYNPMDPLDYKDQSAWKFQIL
# Procedure, shortened: as §1
# ETV1 = ETV1 (Homo sapiens, UniProt P50549 1-477); details: protein: recombinant; tags: N-terminal GST; dsDNA, one strand shown
# Chain of ETV1 (P50549 whole entry): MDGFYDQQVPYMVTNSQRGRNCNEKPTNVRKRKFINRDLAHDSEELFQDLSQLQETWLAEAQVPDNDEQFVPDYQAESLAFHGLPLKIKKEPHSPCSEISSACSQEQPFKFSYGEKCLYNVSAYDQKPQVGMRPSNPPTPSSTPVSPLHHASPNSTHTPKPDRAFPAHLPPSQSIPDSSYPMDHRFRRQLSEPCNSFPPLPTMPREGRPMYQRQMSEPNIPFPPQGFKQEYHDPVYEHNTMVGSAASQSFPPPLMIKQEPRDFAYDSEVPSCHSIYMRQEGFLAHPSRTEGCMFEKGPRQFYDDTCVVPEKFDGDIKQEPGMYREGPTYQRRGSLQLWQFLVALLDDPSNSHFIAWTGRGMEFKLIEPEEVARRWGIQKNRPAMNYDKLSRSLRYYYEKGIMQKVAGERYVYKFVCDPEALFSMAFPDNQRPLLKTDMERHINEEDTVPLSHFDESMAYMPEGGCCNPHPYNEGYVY
# Procedure, shortened: as §1
# ERF = target: T6, ERF (Homo sapiens, UniProt P50548 1-548); details: protein: recombinant; tags: N-terminal GST; dsDNA, one strand shown
# T6 sequence: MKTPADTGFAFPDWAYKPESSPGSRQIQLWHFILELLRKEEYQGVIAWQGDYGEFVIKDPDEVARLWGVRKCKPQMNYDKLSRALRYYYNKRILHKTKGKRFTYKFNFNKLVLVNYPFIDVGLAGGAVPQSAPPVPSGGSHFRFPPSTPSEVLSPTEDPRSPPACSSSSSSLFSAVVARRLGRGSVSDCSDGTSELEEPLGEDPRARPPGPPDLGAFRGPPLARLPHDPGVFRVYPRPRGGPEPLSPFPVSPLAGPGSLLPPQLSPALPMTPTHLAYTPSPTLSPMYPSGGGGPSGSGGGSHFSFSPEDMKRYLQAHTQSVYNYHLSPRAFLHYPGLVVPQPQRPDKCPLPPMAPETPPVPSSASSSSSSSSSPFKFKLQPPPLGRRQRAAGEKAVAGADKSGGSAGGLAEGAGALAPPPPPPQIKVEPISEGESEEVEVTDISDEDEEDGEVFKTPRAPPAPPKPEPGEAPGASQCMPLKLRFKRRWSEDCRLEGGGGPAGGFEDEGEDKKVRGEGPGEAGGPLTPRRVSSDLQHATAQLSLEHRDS
# Procedure, shortened: as §1
# ETV3L = target: T7, ETV3L (Homo sapiens, UniProt Q6ZN32 1-361); details: protein: recombinant; tags: N-terminal GST; dsDNA, one strand shown
# T7 sequence: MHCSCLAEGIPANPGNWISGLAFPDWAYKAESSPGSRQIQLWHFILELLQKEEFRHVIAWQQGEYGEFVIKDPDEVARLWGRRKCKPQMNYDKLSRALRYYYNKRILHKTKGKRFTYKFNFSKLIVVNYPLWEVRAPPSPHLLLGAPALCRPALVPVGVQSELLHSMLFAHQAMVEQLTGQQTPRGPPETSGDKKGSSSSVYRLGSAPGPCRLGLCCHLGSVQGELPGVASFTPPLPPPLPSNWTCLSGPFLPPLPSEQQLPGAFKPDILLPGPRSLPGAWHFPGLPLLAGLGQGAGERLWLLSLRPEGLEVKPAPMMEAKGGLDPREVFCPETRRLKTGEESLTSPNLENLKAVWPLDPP
# Procedure, shortened: as §1
# ETS2 = target: T8, ETS2 (Homo sapiens, UniProt P15036 1-469); details: protein: recombinant; tags: N-terminal GST; dsDNA, one strand shown
# T8 sequence: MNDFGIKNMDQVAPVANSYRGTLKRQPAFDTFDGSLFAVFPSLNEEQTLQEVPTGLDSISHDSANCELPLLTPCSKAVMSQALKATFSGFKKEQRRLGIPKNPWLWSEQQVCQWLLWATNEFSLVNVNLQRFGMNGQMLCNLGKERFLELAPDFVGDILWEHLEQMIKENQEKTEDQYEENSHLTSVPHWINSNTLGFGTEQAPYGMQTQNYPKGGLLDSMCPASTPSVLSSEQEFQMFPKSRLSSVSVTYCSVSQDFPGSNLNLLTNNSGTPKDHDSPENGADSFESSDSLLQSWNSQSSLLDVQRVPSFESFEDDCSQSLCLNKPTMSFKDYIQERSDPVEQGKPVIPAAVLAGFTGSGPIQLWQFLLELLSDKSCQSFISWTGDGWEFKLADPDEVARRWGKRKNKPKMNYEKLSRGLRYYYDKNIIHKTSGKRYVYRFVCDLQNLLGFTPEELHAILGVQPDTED
# Procedure, shortened: as §1
# SPDEF = target: T9, SPDEF (Homo sapiens, UniProt O95238 1-335); details: protein: recombinant; tags: N-terminal GST; dsDNA, one strand shown
# T9 sequence: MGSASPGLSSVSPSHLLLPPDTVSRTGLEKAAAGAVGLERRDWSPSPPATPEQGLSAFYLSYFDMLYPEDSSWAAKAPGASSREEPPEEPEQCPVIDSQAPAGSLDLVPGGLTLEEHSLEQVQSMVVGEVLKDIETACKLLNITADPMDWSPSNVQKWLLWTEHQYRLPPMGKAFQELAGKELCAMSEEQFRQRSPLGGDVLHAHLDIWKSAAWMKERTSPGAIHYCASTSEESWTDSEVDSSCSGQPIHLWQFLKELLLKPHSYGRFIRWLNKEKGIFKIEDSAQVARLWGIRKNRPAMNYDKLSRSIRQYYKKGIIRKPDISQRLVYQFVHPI
# Procedure, shortened: as §1
# ETV7 = target: T10, ETV7 (Homo sapiens, UniProt Q9Y603 1-341); details: protein: recombinant; tags: N-terminal GST; dsDNA, one strand shown
# T10 sequence: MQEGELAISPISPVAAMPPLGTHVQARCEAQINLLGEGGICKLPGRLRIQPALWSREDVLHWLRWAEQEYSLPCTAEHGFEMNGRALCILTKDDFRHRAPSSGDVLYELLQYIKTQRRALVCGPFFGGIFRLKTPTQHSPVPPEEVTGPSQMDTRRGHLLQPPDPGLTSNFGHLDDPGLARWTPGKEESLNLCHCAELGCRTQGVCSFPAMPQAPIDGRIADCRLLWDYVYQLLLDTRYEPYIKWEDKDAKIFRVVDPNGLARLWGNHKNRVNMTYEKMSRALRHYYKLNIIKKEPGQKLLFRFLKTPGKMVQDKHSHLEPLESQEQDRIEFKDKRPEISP
# Procedure, shortened: as §1
# ELF5 = target: T11, ELF5 (Homo sapiens, UniProt Q9UKW6-2 1-255); details: protein: recombinant; tags: N-terminal GST; dsDNA, one strand shown
# T11 sequence: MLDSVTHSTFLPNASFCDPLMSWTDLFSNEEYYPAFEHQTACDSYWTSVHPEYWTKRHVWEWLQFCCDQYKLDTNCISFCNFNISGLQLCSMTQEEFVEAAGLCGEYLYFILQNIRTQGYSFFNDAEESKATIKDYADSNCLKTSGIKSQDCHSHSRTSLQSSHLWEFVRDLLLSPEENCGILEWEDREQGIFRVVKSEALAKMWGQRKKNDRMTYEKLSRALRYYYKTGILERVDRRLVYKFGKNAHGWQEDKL
# Procedure, shortened: as §1
# ETV3 = target: T12, ETV3 (Homo sapiens, UniProt P41162-2 1-143); details: protein: recombinant; tags: N-terminal GST; dsDNA, one strand shown
# T12 sequence: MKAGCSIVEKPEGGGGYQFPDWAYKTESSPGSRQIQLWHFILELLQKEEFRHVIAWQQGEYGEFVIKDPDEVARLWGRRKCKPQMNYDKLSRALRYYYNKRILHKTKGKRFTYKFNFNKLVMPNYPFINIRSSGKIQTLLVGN
# Procedure, shortened: as §1
# ETV6 = ETV6 (Homo sapiens, UniProt P41212 1-452); details: protein: recombinant; tags: N-terminal GST; dsDNA, one strand shown
# Chain of ETV6 (P41212 whole entry): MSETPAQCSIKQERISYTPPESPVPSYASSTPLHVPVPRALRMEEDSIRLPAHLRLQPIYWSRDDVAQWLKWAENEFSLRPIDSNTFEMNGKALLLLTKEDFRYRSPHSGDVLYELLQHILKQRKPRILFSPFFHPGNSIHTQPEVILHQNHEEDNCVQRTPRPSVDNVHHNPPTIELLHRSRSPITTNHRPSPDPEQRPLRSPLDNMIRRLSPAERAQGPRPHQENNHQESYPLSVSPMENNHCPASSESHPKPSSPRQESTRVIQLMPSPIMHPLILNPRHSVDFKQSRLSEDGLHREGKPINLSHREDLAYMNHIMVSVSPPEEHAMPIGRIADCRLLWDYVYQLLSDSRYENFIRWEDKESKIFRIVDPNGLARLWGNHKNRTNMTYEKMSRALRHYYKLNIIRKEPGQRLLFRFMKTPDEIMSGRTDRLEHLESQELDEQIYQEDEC
# Procedure, shortened: as §1
sequence,measurement,setting,value
TTTGTC,binding signal,FEV,"1.19 fold enrichment (6-mer frequency, TF over GST control)"
same,binding signal,ETV5,"1.15 fold enrichment (6-mer frequency, TF over GST control)"
same,binding signal,HSF1,"1.11 fold enrichment (6-mer frequency, TF over GST control)"
same,binding signal,SPIC,"1.16 fold enrichment (6-mer frequency, TF over GST control)"
same,binding signal,ELF4,"1.18 fold enrichment (6-mer frequency, TF over GST control)"
same,binding signal,ELK4,"1.23 fold enrichment (6-mer frequency, TF over GST control)"
same,binding signal,ETV2,"1.16 fold enrichment (6-mer frequency, TF over GST control)"
same,binding signal,ELF3,"1.27 fold enrichment (6-mer frequency, TF over GST control)"
same,binding signal,CRX,"1.29 fold enrichment (6-mer frequency, TF over GST control)"
same,binding signal,ETV1,"1.14 fold enrichment (6-mer frequency, TF over GST control)"
same,binding signal,ERF,"1.23 fold enrichment (6-mer frequency, TF over GST control)"
same,binding signal,ETV3L,"1.32 fold enrichment (6-mer frequency, TF over GST control)"
same,binding signal,ETS2,"1.24 fold enrichment (6-mer frequency, TF over GST control)"
same,binding signal,SPDEF,"1.14 fold enrichment (6-mer frequency, TF over GST control)"
same,binding signal,ETV7,"1.35 fold enrichment (6-mer frequency, TF over GST control)"
same,binding signal,ELF5,"1.22 fold enrichment (6-mer frequency, TF over GST control)"
same,binding signal,ETV3,"1.29 fold enrichment (6-mer frequency, TF over GST control)"
same,binding signal,ETV6,"1.17 fold enrichment (6-mer frequency, TF over GST control)"
